# According to PubChem BioAssay (EPA / NIEHS):
# Inconclusive results are not listed. Activity calls are given as the source filed them. How the source made its calls: active means hit-call score of the fitted dose curve at least 0.9, where 1 is the maximum; inconclusive means response in the unintended direction; inactive means score below 0.9.
# Read-out: Cytochrome P450 2C19 (Homo sapiens) (UniProt P33261)
# Test: CLD_CYP2C19_48hr: CellzDirect (CLD) Gene Expression Assay for xenobiotic metabolism (CYP2C19) at 48 hours (AID 2283700);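 further: fitted upward so actives raise CYP2C19 mRNA above the 0.2% DMSO vehicle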
# Description: CLD_48hr is a cell-based, multiplexed-readout assay that uses hepatocyte, a human liver primary cell, with measurements taken at 48 hours after chemical dosing in a 96-well plate.CLD_CYP2C19_48hr is one of 16 assay component(s) measured or calculated from the CLD_48hr assay. It is designed to make measurements of mRNA induction, a form of inducible reporter, as detected with chemiluminescence signals by Quantitative Nuclease Protection Assay (qNPA) technology.Data from the assay component CLD_CYP2C19_48hr was analyzed at the endpoint, CLD_CYP2C19_48hr, in the positive analysis fitting direction relative to DMSO as the negative control and baseline of activity. Using a type of inducible reporter, gain-of-signal activity can be used to understand changes in the reporter gene as they relate to the gene CYP2C19. Furthermore, this assay endpoint can be referred to as a primary readout. To generalize the intended target to other relatable targets, this assay endpoint is annotated to the cyp intended target family, where subfamily is xenobiotic metabolism.
# Human hepatocyte cultures were treated daily for two consecutive days with fresh dosing solutions containing appropriate concentrations of the 320 ToxCast chemicals (chemical identities were blinded to CellzDirect and other ToxCast collaborators), vehicle control (0.2% DMSO), and positive control inducers as summarized in Table 1. Due to the large number of treatment groups and chemicals examined, the ToxCast chemicals were divided into two groups (spanning two independent cultures of hepatocytes from separate donor preparations (Hu778: ToxCast plates 1 and 2; Hu776: ToxCast plates 3 and 4). Each preparation of human hepatocyte cultures was treated with respective vehicle control, medium only control, set of six positive controls/reference chemicals for the five hepatic receptor pathways, and a subset of eight of the ToxCast chemicals (indoxacarb, pyrithiobac-sodium, norflurazon, cyhalofop-butyl, methomyl, thiram, acetochlor, and propiconazole). These replicate data, coupled with internal replicates designed within the blinded ToxCast chemical library, provided additional data to evaluate interindividual differences between hepatocyte preparations and their potential impact on chemical profiles.Cell morphology and integrity were evaluated using phase-contrast microscopy as an indicator of hepatocyte cell health (Tyson & Green, 1987). Cultures for each treatment group (i.e., media, vehicle [0.2% DMSO], positive control inducers [multiple concentrations], and the ToxCast chemicals [multiple concentrations]) were observed and cell morphology was assessed relative to vehicle control cultures at each harvest time point (0, 6, 24, or 48 h). […] Images were evaluated at the conclusion of the study to assess changes in cell integrity and account for the effects of chemical exposure on uncharacteristic changes in concentration-dependent gene expression profiles. The results from these determinations of apparent cytotoxicity were annotated (yes/no) alongside the corresponding qNPA data for reference.At the conclusion of each treatment period, hepatocyte cultures (96-well) were washed with 1 volume of HBSS, lysed by addition of 25 ul ArrayPlate lysis buffer (HTG, Tucson, AZ), and 70 ul/well of Denaturation Oil, denatured by incubation at 95C for 10 min, and frozen at approximately -70C until analysis by nuclease protection assay (qNPA) (Roberts et al., 2007). For qNPA analysis, cell lysates were thawed at 50C for approximately 30 min, qNPA probes were added, and samples were incubated at 95C for 10 min to begin the detection process by denaturing the target RNA, dissociating the duplexes and secondary structure hybridization. At the conclusion of the hybridization period, S1 nuclease reagent was added to each sample to digest all nonprotected nucleotides at 50C for 60-90 min. […]
# Sequence of Cytochrome P450 2C19 (Homo sapiens) (P33261 whole entry, looked up): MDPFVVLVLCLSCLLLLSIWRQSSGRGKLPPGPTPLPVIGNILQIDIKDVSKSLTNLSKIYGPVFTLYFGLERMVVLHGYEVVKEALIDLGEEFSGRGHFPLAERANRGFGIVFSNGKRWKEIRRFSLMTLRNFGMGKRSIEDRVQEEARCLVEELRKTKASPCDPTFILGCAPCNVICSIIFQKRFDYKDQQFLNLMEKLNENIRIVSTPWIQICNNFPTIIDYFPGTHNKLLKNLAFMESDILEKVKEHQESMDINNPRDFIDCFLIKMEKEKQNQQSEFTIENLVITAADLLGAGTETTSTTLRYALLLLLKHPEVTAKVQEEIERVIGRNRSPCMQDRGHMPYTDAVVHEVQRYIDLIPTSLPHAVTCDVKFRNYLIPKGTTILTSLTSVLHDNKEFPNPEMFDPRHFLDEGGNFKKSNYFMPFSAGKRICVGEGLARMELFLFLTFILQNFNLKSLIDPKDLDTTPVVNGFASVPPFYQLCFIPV
row,Structure (SMILES),outcome
1,CCNc1nc(Cl)nc(NCC)n1,inactive
2,COc1cnc(OC)n2nc(NS(=O)(=O)c3c(OCC(F)F)cccc3C(F)(F)F)nc12,inactive
3,CC1COC(Cn2cncn2)(c2ccc(Oc3ccc(Cl)cc3)cc2Cl)O1 (centres undefined),inactive
4,CCCCOC(=O)c1ccccc1C(=O)OCCCC,inactive
5,C=CC1(C)OC(=O)N(c2cc(Cl)cc(Cl)c2)C1=O (centres undefined),inactive
6,CCON=C(CC)C1=C(O)CC(c2c(C)cc(C)cc2C)CC1=O (centres undefined),inactive
7,CCCCNC(=O)n1c(NC(=O)OC)nc2ccccc21,inactive
8,C=CCC1=C(C)[C@@H](OC(=O)[C@@H]2[C@@H](C=C(C)C)C2(C)C)CC1=O,inactive
9,CCCCC(CC)COC(=O)c1ccccc1C(=O)OCC(CC)CCCC (centres undefined),inactive
10,CCCCNC(=O)OCC#CI,inactive
11,COc1nc(NC(C)C)nc(NC(C)C)n1,inactive
12,CCOC(=O)C(Cl)Cc1cc(-n2nc(C)n(C(F)F)c2=O)c(F)cc1Cl (centres undefined),inactive
13,N#CC(CCc1ccc(Cl)cc1)(Cn1cncn1)c1ccccc1 (centres undefined),inactive
14,Cc1cc(Cl)ccc1OCC(=O)O,inactive
15,COC(=O)C=C(C)OP(=O)(OC)OC,inactive
16,CC(C)(C)c1ccc(CSc2cnn(C(C)(C)C)c(=O)c2Cl)cc1,inactive
17,COc1nc(C)nc(NC(=O)NS(=O)(=O)c2ccccc2Cl)n1,inactive
18,CCOc1cc(Oc2ccc(C(F)(F)F)cc2Cl)ccc1[N+](=O)[O-],inactive
19,Oc1ccccc1-c1ccccc1,inactive
20,COC(=O)C(C)Oc1ccc(Oc2ccc(Cl)cc2Cl)cc1 (centres undefined),inactive
21,COP(N)(=O)SC (centres undefined),inactive
22,O=C(O)c1nc(Cl)ccc1Cl,inactive
23,COc1ccc(C(c2ccc(OC)cc2)C(Cl)(Cl)Cl)cc1,inactive
24,CS/C(C)=N/OC(=O)N(C)SN(C)C(=O)O/N=C(\C)SC,inactive
